Experimental findings from ChEMBL document CHEMBL4888484, “Replenishing the malaria drug discovery pipeline: Screening and hit evaluation of the MMV Hit Generation Library 1 (HGL1) against asexual blood stage Plasmodium falciparum ,using a nano luciferase reporter read-out” (2022) are described below.

In all, about 4,800 compounds went through this assay and about 410 (8.5%) showed an effect of 50% or more. This is one part of a sample in which strong results are shown more often than they occur.

In the assay the test system is Plasmodium falciparum. Kind of assay: Confirmatory screen in NF54 pLDH assay, in single point, at 2uM, 72h. Format: functional, Erythrocyte. The following applies: timepoint 72 hour.
Take `O=S1(=O)CCN(OCc2ccc(Cl)cc2)CC1`: the “% Inhibition” value was 15%.

Consider `Cc1noc(C)c1CN1CCNC(=O)CC1`, for which the “% Inhibition” value was -14%.

With `Cc1cc(C(=O)N[C@@H](C)C(=O)N2CCCCC2)c2nc3n(c2n1)CCCCC3`, the “% Inhibition” value is reported as 8%.

For `Cc1ccc(CN2CCN(C[C@@H](O)Cn3c4ccccc4n4c(=O)cc(C)c(C#N)c34)CC2)c(C)c1`, the “% Inhibition” value is 96%.

With `CN1CCC(NCC[C@@H](Cc2ccccc2Cl)c2ccc(Cl)cc2)CC1`, the “% Inhibition” value is 92%.

Consider `CCn1nccc1CN(C)C(=O)c1cc(S(=O)(=O)N(C)C)c(Cl)cc1Cl`, for which the “% Inhibition” value turned out to be -10%.

Consider `COc1cccc(-c2noc3nc(C)cc(C(=O)NCCCn4ccc(C)n4)c23)c1`, for which the “% Inhibition” value is 11%.

Consider `Cc1ccc([C@@H]2C=C(C(=O)O)Nc3c(C(N)=O)nnn32)cc1`, for which the “% Inhibition” value is on record as -12%.

For the molecule `O=C(Nc1ccn(Cc2cccnc2)n1)c1ccc(-c2ccccc2F)o1`, the “% Inhibition” value is recorded as 6%.

In the case of `COc1ccc(-n2ncc(Oc3cccc(C)c3)c(Nc3cccc(C(=O)NCc4ccc(F)cc4)c3)c2=O)cc1`, the “% Inhibition” value is listed as 30%.

Take `CCCC(=O)N1CCC(OC(=O)c2cnc3ccc(F)cc3c2)CC1`: the “% Inhibition” value is given as -10%.

As for `CC[N+](C)(CC)CCOc1cc(C)c2ccccc2n1`, the “% Inhibition” value is 40%.

In the case of `O=C(c1cc2ccccc2[nH]1)N1CCc2sc(Cl)cc2C1`, the “% Inhibition” value was 5%.

With `Cc1ccc(-c2ccnc3c(C(=O)NC4CC4)cnn23)cc1C`, the “% Inhibition” value was determined as 4%.

In the case of `CCN1C(=O)CCN(C(=O)c2ccnn2C)CC12CCOCC2`, the “% Inhibition” value is given as 3%.

For the molecule `COC1CCC(CC(=O)N[C@H]2CC(=O)N(c3ccccc3)C2)CC1` (stereo partly drawn), the “% Inhibition” value is given as 10%.

Regarding `CCN(CC)C(=O)c1cnc2snc(C)c2c1N1CCC(C(=O)Nc2c(C)cc(C)cc2C)CC1`, the “% Inhibition” value turned out to be 34%.

As to `CCCC1CCC(c2ccc(-c3noc(-c4ccc(O)c(F)c4)n3)cc2)CC1` (stereo not drawn), the “% Inhibition” value is on record as 4%.

Regarding `CCCn1nc(-n2cnnc2)c(NS(=O)(=O)c2ccc(Br)cc2)c1C`, the “% Inhibition” value is listed as 11%.

In the case of `CCc1nnc2cc(N3CCN(C(=O)c4ccc(OC)cc4)CC3)cnn12`, the “% Inhibition” value is given as 11%.

With `CCCNC(=O)Cn1nc2cc(-c3ccc(OC)cc3)nc(C)n2c1=O`, the “% Inhibition” value is given as -8%.

As for `COc1cccc(NC(=O)Cn2c(=O)n(C)c(=O)c3sc(N4CCCC4)nc32)c1`, the “% Inhibition” value is recorded as 1%.

`COc1ccc(-c2cc3n(n2)C[C@@](C)(C(=O)NCc2ccccc2)N(Cc2ccc4c(c2)OCO4)C3=O)cc1`: the “% Inhibition” value stood at 39%.

On to `COc1ccc(Cl)cc1NC(=O)Cc1c(C)nc2nc(-c3ccccc3C)nn2c1C`, for which the “% Inhibition” value was 6%.

`CCn1cc(Cl)c(C(=O)N(C2CCCCC2)C2CCCCC2)n1`: the “% Inhibition” value came out at 10%.

Consider `O=C(CCS(=O)(=O)c1ccc2ccccc2c1)Nc1ncn(Cc2c(F)cccc2Cl)n1`, for which the “% Inhibition” value is reported as 4%.

In the case of `Cc1noc(CCNC(=O)N2CCCCC[C@H]2c2ccc(C)o2)n1`, the “% Inhibition” value was -1%.

With `Cc1nn(C)c(Cl)c1CNCc1ccc(N2CCCCC2)nc1`, the “% Inhibition” value was -13%.

As for `COc1nc(NC[C@H]2CCCN2C(C)C)ncc1F`, the “% Inhibition” value came to 83%.

Turning to `Cc1ccc(NC(=O)C2C3NC(=O)N(c4ccccc4)C2(C)Oc2ccc(C)cc23)c(C)c1` (stereo not drawn), the “% Inhibition” value was -9%.

With `O=C1c2cc3ccccc3c(-c3ccccc3)c2C(=O)N1c1ccccc1`, the “% Inhibition” value is -16%.

For the molecule `NCc1cccc(C(=O)N2CCc3cc4ccc3[C@@H]2c2cccc(c2)OCCCNC(=O)c2cc(ccc2O)O4)c1`, the “% Inhibition” value was 98%.

Regarding `O=C(Cc1ccc(N(Cc2cccc(F)c2)C(=O)C2CCCC2)cc1)NCCN1CCCCC1`, the “% Inhibition” value is reported as 43%.

Turning to `Cc1oc(-c2ccn[nH]2)cc1S(=O)(=O)Nc1cccc(Cl)c1`, the “% Inhibition” value is recorded as 4%.

As for `N#Cc1cc(N2CCc3ccccc3C2)nc2ccccc12`, the “% Inhibition” value was 8%.

For the molecule `Cc1ccccc1CC(=O)Nc1ccc(-c2nc3ncccc3o2)cc1`, the “% Inhibition” value came to 5%.

On to `Cn1ncc2c(N3CC(=O)N(C4CC4)C3)ncnc21`, for which the “% Inhibition” value came out at -15%.

As to `CCn1c(=O)c(N2CCC[C@H](C(=O)NCc3ccccc3OC)C2)nc2cccnc21`, the “% Inhibition” value was -3%.

For `CN(C)c1ccc(NN=C2N=NN=N2)cc1`, the “% Inhibition” value is listed as 3%.

With `Cc1sc(NC(N)=O)nc1Cc1ccccc1`, the “% Inhibition” value was 10%.

As for `COC(=O)C12CCC(C(=O)NC[C@H]3CCCOC3)(CC1)CC2`, the “% Inhibition” value is 2%.

Turning to `Cc1cc(C)n(S(=O)(=O)c2ccc3c(c2)OCCO3)n1`, the “% Inhibition” value was 7%.

For the molecule `CCN1C(=O)Cc2cc(NC(=O)c3ccc(Br)o3)ccc21`, the “% Inhibition” value stood at 12%.

Consider `CCOC(=O)[C@@H](NC(=O)Nc1ccccc1C(F)(F)F)C(F)(F)F`, for which the “% Inhibition” value was determined as 11%.

For `Clc1ccc(Cn2cc(CNCCCn3ccnc3)c3ccccc32)c(Cl)c1`, the “% Inhibition” value is 100%.

For `CS(=O)(=O)Nc1ccc(OC(=O)C2C3CCCCC32)cc1` (stereo not drawn), the “% Inhibition” value is recorded as 11%.

For the molecule `O=C(Nc1[nH]c(=O)ncc1F)c1coc(-c2ccccc2)n1`, the “% Inhibition” value worked out at 71%.

Consider `CC1CN(C(=O)C(C(C)C)N2CC(C)OC(C)C2)CCO1` (stereo not drawn), for which the “% Inhibition” value is listed as -12%.

`Cc1ccc(C(=O)Nc2cc3c4c(c2)C2CCCC2CN4CC2CCCC32)cc1` (stereo not drawn): the “% Inhibition” value was found to be 54%.

Take `COc1cccc(CNC(C)(C)C)c1OCC(=O)NC(C)(C)C`: the “% Inhibition” value is recorded as -4%.

On to `Cc1cc(N)n(-c2nc(-c3ccccc3)cc(=O)[nH]2)n1`, for which the “% Inhibition” value was -1%.

Regarding `Fc1cc(Cl)cnc1N1CCC2(CCOCC2)C1`, the “% Inhibition” value came to 12%.

Take `COc1cccc(C(=O)Nc2noc(-c3cccc(OC)c3)c2-c2ccc(Cl)cc2)c1`: the “% Inhibition” value came to -19%.

Regarding `COc1ccccc1C(=O)NC1=NN2C(=NC(c3ccc(Cl)cc3)=C[C@H]2c2ccc(Cl)cc2)N1`, the “% Inhibition” value is listed as 92%.

Turning to `COc1ccc(S(=O)(=O)N2CCN(S(=O)(=O)c3ccc(OC)cc3)C2)cc1`, the “% Inhibition” value is -2%.

In the case of `Cc1ccccc1CNC(=O)[C@H]1CCCN(c2nc3cccnc3n(Cc3ccccc3)c2=O)C1`, the “% Inhibition” value was -6%.

Consider `CN1CCN(C(=O)CNC(=O)c2cccc(Cl)c2)CC1`, for which the “% Inhibition” value worked out at 8%.

`CC1=CC(=[N+](CCO)CCO)C=C/C1=C(\c1ccc(N(CCO)CCO)cc1C)c1ccccc1Cl`: the “% Inhibition” value is listed as 87%.

Turning to `Cc1cc(C)n(C(=O)CNC(=O)c2ccccn2)n1`, the “% Inhibition” value is 14%.

Regarding `CNc1nc(N2C[C@H](C)[C@@](O)(C3CC3)C2)nc2c1CCC2`, the “% Inhibition” value amounted to 1%.

On to `COc1cc(NC(=O)c2ccccc2Cl)cc(S(=O)(=O)c2ccc(Cl)cc2)c1`, for which the “% Inhibition” value is listed as -15%.

With `CCCN(CC(=O)N(Cc1ccccc1)Cc1ccc(C)o1)C(=O)c1ccco1`, the “% Inhibition” value is on record as -5%.

On to `Cc1ccc(-n2nc(C)cc2NC(=O)CN2CCCN(c3ccc(C(F)(F)F)cn3)CC2)cc1`, for which the “% Inhibition” value is 9%.

Take `CC(C#N)CNCCC(C)c1ccccc1` (stereo not drawn): the “% Inhibition” value was determined as 8%.

Take `O=C(Cn1cnc2nc(N3CCCCC3)sc2c1=O)Nc1cc(Cl)cc(Cl)c1`: the “% Inhibition” value turned out to be 1%.

Turning to `COc1cc(C=C(C(=O)Nc2ccccc2F)C(=O)Nc2ccccc2F)ccc1OCC(=O)Nc1cccc(C(F)(F)F)c1`, the “% Inhibition” value is -18%.

For the molecule `Cc1ccc(Nc2ccc(N3CCNCC3)nn2)nc1`, the “% Inhibition” value was 58%.

Regarding `O=C(CN1N=C(C(=O)Nc2ccccc2)CCC1=O)Nc1ccc(OC(F)(F)F)cc1`, the “% Inhibition” value came to -8%.

In the case of `O=C1c2ccccc2N[C@]2(C(=O)Nc3ccccc32)N1c1ccc2c(c1)OCO2`, the “% Inhibition” value came out at -25%.

For the molecule `CC1CCC(c2noc([C@H]3CCO[C@@H]3c3cncc(Br)c3)n2)CC1` (stereo partly drawn), the “% Inhibition” value was found to be 59%.

Take `O=C(c1csc(C(=O)N2CCCC2)n1)N1CCN(Cc2ccccc2)CC1`: the “% Inhibition” value worked out at -4%.

As for `CC1=NN(S(=O)(=O)c2ccc(F)cc2)C(=O)c2ccccc2O1`, the “% Inhibition” value is reported as 5%.

Consider `O=C(O)C1c2ccccc2C(=O)N(C2CCCCC2)C1c1ccc(Cl)cc1` (stereo not drawn), for which the “% Inhibition” value turned out to be -3%.

For `COc1ccc(CCc2nc(NC(=O)c3[nH]nc4c3CCC4)n[nH]2)cc1`, the “% Inhibition” value was determined as -15%.

For the molecule `O=C(NC1CCN(Cc2ccccc2)CC1)c1cn[nH]c1-c1ccccc1`, the “% Inhibition” value was 6%.

As to `COc1ccccc1CC(=O)NC[C@H](C)O`, the “% Inhibition” value was 14%.

On to `CCOC(=O)N1CCC(NC(=O)c2cn[nH]c2-c2ccc(OCC)c(Cl)c2)CC1`, for which the “% Inhibition” value is reported as 10%.

On to `C#CCN(C(=O)NC1CCN(C(C)=O)CC1)C1CCCC1`, for which the “% Inhibition” value is recorded as -12%.

For `CCc1ccc(CN2CCC[C@H](c3ncc[nH]3)C2)nc1`, the “% Inhibition” value was 52%.

Take `C[C@H](C(=O)Nc1nccn2ccnc12)c1ccccc1`: the “% Inhibition” value is 3%.

In the case of `C[C@H]1CCC[C@@H](NCCc2ccccc2)CCC/C=C/c2cc(O)cc(O)c2C(=O)O1`, the “% Inhibition” value is reported as 72%.

Regarding `Cc1ccc(C)c(NC(=O)CC(=O)O)c1`, the “% Inhibition” value came out at -8%.

`CN(Cc1ccn(C)n1)C(=O)c1cc(S(=O)(=O)N(C)C)c(Cl)cc1Cl`: the “% Inhibition” value was 8%.

For the molecule `O=C1CCC(Nc2ccc(Br)cn2)C(C2CC2)N1` (stereo not drawn), the “% Inhibition” value is given as 15%.

In the case of `O=C(N[C@@H](N1CCCCC1)C(Cl)(Cl)Cl)c1ccc(Cl)cc1`, the “% Inhibition” value is given as 0%.

For `CC1CC(C)CN(C(=O)c2cc(NC(=O)c3ccccc3)n(C)n2)C1` (stereo not drawn), the “% Inhibition” value is listed as -14%.

Take `COc1ccc(C(=O)c2c[nH]c(C(=O)NC[C@H]3CCCO3)c2)cc1`: the “% Inhibition” value is given as 3%.

As for `O=C(N[C@@H](N1CCCC1)C(Cl)(Cl)Cl)c1ccc(Cl)cc1`, the “% Inhibition” value was -13%.

As for `CC(C)(C)c1cc(N)c2ccccc2n1`, the “% Inhibition” value is on record as -6%.

`CC(C)c1c2cc3c(cc2nn1-c1ccccc1)OCCO3`: the “% Inhibition” value came to -11%.

For `CCn1nccc1C(=O)NC1CCN(c2nnc3ccc(Cl)cn23)CC1`, the “% Inhibition” value was 10%.

Take `Fc1ccc(C2=C[C@@H](c3ccc(Cl)cc3)N3N=C(c4ccc(Cl)cc4)NC3=N2)cc1`: the “% Inhibition” value was found to be 97%.

In the case of `COc1ccc2cc3n(c2c1)C[C@](C(=O)NC1CCCCCC1)(c1ccccc1)N(Cc1cccc(Br)c1)C3=O`, the “% Inhibition” value was 10%.

`CC1(C)CCCc2sc(NC(=O)N[C@H]3CCOC4(CCC4)C3)nc21`: the “% Inhibition” value is 1%.

Regarding `O=C(NC[C@H](O)c1ccc(Cl)s1)c1ccsc1`, the “% Inhibition” value is reported as 2%.

As to `Cc1cc(CNC(=O)c2csc(=O)[nH]2)n(C)n1`, the “% Inhibition” value worked out at 12%.

For `C[C@H](N)c1ccc(Nc2ncc3cc(-c4ccncc4)ccc3n2)cc1`, the “% Inhibition” value was 101%.

On to `CC(C)c1cc(CN(Cc2cc(C(C)C)c(O)c(C(C)C)c2)C2CCCCC2)cc(C(C)C)c1O`, for which the “% Inhibition” value is given as 98%.

Consider `COc1ccc(NC(=O)c2nc(Nc3ccccc3)c3ccccc3n2)cc1`, for which the “% Inhibition” value came out at 7%.

Take `Cc1ccc(S(=O)(=O)Nc2cc3nc4ccccc4nc3n2CCc2ccccc2)cc1`: the “% Inhibition” value turned out to be 97%.

With `COc1ccc(C)cc1NC(=O)[C@H]1CCCN(c2cn[nH]c(=O)c2)C1`, the “% Inhibition” value is listed as -8%.

For the molecule `C[C@H]1CCCN(S(=O)(=O)NCC(=O)Nc2ccccn2)C1`, the “% Inhibition” value worked out at -14%.

`Cn1c(CN2CCOC[C@@]23CCOC3)nnc1C1CC1`: the “% Inhibition” value is on record as 13%.

What is called % Inhibition is the relative decrease from the control value, in per cent.
